Laboratory results as given in PubChem BioAssay (Tox21).
Results filed as inconclusive are left out. The source made the active and inactive calls. The call rests on the fitted dose curve; in most records, active means well fitted curve in the direction sought with a large enough effect in the repeat runs; inconclusive means weak or mixed curves; inactive means no such curve, though single readings can be large; an effect the other way counts as inactive or inconclusive.

Columns and labels:
[1] = Human pregnane X receptor (PXR) small molecule agonists, qHTS cell viability counter screen (AID 1346977); further: nearly all actives have a fitted effect of over 50% in size; further: potency means the concentration at half of the fitted maximal effect
How it was run: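 Readout is CellTiter-Fluor fluorescence from PXR-Luc HepG2 cells. Plated cells rested 5hr, then were treated with compounds for 24hr at 37C and 5% CO2, with reagent present during the last hour.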

[2] = Caspase-3/7 induction in HepG2 cells by small molecules, qHTS assay (AID 1346978); further: nearly all actives have a fitted effect of over 15% in size
How it was run: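 Wild-type HepG2 cells, 2,000/well, settled 5 hr at 37 C and 5% CO2, then compound-treated for 17 hr; caspase-3/7 activity read by luminescent Caspase-Glo 3/7 after 30 min at room temperature.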

[3] = Caspase-3/7 induction in CHO-K1 cells by small molecules, qHTS cell viability counter screen (AID 1346979); further: nearly all actives have a fitted effect of over 35% in size; further: potency means the concentration at half of the fitted maximal effect
How it was run: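 To flag cytotoxic compounds, treated CHO-K1 wild-type cells were given CellTiter-Fluor at 16hr and read fluorescently after 1hr at 37C; the caspase-3/7 luminescence was measured in these same wells.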

[4] = Caspase-3/7 induction in CHO-K1 cells by small molecules, qHTS assay (AID 1346980); further: nearly all actives have a fitted effect of over 15% in size
How it was run: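 Wild-type CHO-K1 cells exposed to compounds for 17hr at 37 C, 5% CO2. Caspase-3/7 activity then measured by Caspase-Glo 3/7 luminescence after 30min at room temperature.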

[5] = Caspase-3/7 induction in HepG2 cells by small molecules, qHTS cell viability counter screen (AID 1346981); further: nearly all actives have a fitted effect of over 30% in size; further: potency means the concentration at half of the fitted maximal effect; on activity change, negative = cytotoxicity: series mostly up to about 92 µM
How it was run: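 Fluorescence read-out of live-cell protease activity (CellTiter-Fluor) after 1 hr with reagent. This was measured in the same wells as the caspase-3/7 luminescence, on HepG2 cells exposed to DMSO-dissolved compounds for 16 hr at 37 C.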

[6] = molecular target: Nuclear receptor subfamily 1 group I member 2 (Homo sapiens) (UniProt O75469); experiment: Human pregnane X receptor (PXR) small molecule agonists, qHTS assay (AID 1346982); further: nearly all actives have a fitted effect of over 35% in size; further: potency means the concentration at half of the fitted maximal effect
Nuclear receptor subfamily 1 group I member 2 (Homo sapiens), sequence (O75469 whole entry, looked up): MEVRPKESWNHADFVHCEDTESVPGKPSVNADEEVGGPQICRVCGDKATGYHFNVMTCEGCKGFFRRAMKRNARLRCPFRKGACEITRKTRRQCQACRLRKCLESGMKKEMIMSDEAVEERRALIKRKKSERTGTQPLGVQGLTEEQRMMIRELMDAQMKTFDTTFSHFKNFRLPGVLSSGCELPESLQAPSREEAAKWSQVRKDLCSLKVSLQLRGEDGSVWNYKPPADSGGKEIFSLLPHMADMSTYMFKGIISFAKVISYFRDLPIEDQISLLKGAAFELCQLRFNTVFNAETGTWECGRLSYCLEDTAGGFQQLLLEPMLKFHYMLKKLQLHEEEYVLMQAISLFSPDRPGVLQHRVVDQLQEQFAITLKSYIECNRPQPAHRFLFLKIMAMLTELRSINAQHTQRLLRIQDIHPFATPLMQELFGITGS
How it was run: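 HepG2 PXR-Luc reporter line, 5% charcoal-stripped FBS; 5 hr pre-incubation, compound (DMSO) 24 hr at 37 C/5% CO2; ONE-Glo 30 min RT; luminescence read-out.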

[7] = molecular target: Cytochrome P450 2D6 (Homo sapiens) (UniProt P10635); experiment: Cytochrome P450 Family 2 Subfamily D Member 6 (CYP2D6) small molecule antagonists: luciferase reporter qHTS assay (AID 1671196); further: nearly all actives have a fitted effect of over 50% in size; further: potency means the concentration at half of the fitted maximal effect; on activity change, negative = inhibition: series mostly up to about 120 µM
Cytochrome P450 2D6 (Homo sapiens), sequence (P10635 whole entry, looked up): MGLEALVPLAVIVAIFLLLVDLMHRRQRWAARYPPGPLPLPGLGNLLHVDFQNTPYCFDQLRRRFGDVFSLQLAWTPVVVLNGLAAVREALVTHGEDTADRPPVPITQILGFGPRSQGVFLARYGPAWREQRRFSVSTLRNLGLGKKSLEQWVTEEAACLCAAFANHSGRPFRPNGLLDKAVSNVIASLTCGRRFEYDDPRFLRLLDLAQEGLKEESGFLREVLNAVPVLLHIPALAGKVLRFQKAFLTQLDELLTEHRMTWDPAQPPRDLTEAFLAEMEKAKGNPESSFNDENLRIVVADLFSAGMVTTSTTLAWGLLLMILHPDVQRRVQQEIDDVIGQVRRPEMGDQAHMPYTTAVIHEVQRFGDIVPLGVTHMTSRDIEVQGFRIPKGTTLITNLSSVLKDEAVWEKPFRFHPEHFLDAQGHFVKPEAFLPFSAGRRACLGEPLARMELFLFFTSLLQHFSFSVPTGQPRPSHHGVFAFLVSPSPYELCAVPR
How it was run: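 Luminogenic proluciferin substrate, CYP2D6 enzyme; 10 min RT preincubation with compound, NADPH regeneration system added, 1 h RT. Stop/detection reagent, 20 min RT, luminescence read (RLU). Signal proportional to CYP activity.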

[8] = molecular target: Cytochrome P450 2C9 (Homo sapiens) (UniProt P11712); experiment: Cytochrome P450 Family 2 Subfamily C Member 9 (CYP2C9) small molecule antagonists: luciferase reporter qHTS assay (AID 1671198); further: nearly all actives have a fitted effect of over 50% in size; further: potency means the concentration at half of the fitted maximal effect; on activity change, negative = inhibition: series mostly up to about 120 µM
Cytochrome P450 2C9 (Homo sapiens), sequence (P11712 whole entry, looked up): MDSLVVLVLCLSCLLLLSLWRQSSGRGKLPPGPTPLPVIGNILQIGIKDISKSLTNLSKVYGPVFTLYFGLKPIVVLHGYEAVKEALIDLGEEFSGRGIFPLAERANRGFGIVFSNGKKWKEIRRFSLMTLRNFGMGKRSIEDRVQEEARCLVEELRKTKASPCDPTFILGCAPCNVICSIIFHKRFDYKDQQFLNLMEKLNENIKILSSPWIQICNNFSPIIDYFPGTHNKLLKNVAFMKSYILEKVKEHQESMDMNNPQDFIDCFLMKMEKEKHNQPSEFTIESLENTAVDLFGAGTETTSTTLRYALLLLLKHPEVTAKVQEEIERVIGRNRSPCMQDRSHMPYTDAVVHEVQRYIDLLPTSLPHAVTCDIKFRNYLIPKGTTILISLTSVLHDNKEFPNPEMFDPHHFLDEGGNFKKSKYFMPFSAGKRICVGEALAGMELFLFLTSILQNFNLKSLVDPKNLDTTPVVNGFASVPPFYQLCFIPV
How it was run: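 P450-Glo proluciferin substrate with CYP2C9 enzyme; 10 min RT preincubation, then NADPH regeneration 1 h at 37C; luciferin detection reagent 20 min RT, luminescence in relative luminescence units.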

[9] = molecular target: Voltage-gated inwardly rectifying potassium channel KCNH2 (Homo sapiens) (UniProt Q12809); experiment: Human Ether-a-go-go-Related Gene (hERG) channel small molecule antagonists: fluorescence cell-based qHTS assay (AID 1671200); further: nearly all actives have a fitted effect of over 50% in size; further: potency means the concentration at half of the fitted maximal effect;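 on activity change, negative = inhibition: hERG-expressing U2OS cells given a thallium stimulus after FluxOR II dye loading; series mostly up to about 77 µM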
Voltage-gated inwardly rectifying potassium channel KCNH2 (Homo sapiens), sequence (Q12809 whole entry, looked up): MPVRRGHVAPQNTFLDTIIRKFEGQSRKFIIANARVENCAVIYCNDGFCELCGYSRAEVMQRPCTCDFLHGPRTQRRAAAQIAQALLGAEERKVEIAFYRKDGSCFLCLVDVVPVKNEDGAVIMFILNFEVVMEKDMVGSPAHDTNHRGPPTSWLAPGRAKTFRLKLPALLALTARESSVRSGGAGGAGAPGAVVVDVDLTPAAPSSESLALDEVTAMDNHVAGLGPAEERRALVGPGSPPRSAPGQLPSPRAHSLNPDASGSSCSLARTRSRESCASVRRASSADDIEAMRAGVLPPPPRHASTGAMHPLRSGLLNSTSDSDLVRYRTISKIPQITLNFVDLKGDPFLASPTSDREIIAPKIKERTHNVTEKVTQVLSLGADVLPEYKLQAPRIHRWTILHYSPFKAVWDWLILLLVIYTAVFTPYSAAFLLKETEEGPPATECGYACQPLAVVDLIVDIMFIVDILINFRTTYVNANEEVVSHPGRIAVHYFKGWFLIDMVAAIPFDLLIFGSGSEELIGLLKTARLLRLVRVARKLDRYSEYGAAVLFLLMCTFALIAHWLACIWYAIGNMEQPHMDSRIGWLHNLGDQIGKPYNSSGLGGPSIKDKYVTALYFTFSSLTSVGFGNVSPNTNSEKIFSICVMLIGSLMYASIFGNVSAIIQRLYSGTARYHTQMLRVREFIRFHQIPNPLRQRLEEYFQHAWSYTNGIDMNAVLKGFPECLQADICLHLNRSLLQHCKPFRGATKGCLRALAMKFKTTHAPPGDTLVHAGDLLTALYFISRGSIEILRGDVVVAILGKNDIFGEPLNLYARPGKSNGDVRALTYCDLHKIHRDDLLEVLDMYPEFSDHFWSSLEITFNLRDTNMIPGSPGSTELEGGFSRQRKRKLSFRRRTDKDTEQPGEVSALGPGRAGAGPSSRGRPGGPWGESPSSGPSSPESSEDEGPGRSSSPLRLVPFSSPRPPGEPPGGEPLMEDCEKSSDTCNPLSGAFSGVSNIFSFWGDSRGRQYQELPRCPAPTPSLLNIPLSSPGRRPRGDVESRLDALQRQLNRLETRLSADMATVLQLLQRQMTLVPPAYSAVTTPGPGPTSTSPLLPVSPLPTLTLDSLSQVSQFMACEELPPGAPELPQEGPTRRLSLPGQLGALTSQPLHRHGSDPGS
How it was run: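 Measured: Tl+ flux via fluorescence (480/540 nm) in hERG-expressing U2OS cells after 1 h dye loading at room temperature.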

[10] = molecular target: Cytochrome P450 3A4 (Homo sapiens) (UniProt P08684); experiment: Cytochrome P450 Family 3 Subfamily A Member 4 (CYP3A4) small molecule antagonists: luciferase reporter qHTS assay (AID 1671201); further: nearly all actives have a fitted effect of over 50% in size; further: potency means the concentration at half of the fitted maximal effect; on activity change, negative = inhibition: series mostly up to about 120 µM
Cytochrome P450 3A4 (Homo sapiens), sequence (P08684 whole entry, looked up): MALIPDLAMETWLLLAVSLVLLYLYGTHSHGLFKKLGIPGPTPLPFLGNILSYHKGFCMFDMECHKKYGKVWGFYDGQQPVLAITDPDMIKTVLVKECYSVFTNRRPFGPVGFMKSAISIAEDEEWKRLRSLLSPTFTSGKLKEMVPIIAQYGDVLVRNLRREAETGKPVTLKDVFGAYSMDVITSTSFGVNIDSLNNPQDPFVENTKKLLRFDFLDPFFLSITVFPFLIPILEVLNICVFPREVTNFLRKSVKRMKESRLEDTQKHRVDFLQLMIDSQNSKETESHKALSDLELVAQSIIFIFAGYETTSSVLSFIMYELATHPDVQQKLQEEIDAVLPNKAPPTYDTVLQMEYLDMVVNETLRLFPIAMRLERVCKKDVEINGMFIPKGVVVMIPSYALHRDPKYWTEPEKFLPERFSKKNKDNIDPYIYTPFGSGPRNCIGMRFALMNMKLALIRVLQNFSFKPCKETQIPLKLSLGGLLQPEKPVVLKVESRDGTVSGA
How it was run: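 Setup: enzyme-substrate mix, compound pin transfer, 10 min RT. Reaction: NADPH regeneration solution, 1 h RT. Readout: detection reagent stops turnover, luminescence measured after 20 min, expressed in relative luminescence units.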

[11] = molecular target: Cytochrome P450 2C19 (Homo sapiens) (UniProt P33261); experiment: Cytochrome P450 Family 2 Subfamily C Member 19 (CYP2C19) small molecule antagonists: luciferase reporter qHTS assay (AID 1671197); further: nearly all actives have a fitted effect of over 65% in size; further: potency means the concentration at half of the fitted maximal effect; on activity change, negative = inhibition: series mostly up to about 120 µM
Cytochrome P450 2C19 (Homo sapiens), sequence (P33261 whole entry, looked up): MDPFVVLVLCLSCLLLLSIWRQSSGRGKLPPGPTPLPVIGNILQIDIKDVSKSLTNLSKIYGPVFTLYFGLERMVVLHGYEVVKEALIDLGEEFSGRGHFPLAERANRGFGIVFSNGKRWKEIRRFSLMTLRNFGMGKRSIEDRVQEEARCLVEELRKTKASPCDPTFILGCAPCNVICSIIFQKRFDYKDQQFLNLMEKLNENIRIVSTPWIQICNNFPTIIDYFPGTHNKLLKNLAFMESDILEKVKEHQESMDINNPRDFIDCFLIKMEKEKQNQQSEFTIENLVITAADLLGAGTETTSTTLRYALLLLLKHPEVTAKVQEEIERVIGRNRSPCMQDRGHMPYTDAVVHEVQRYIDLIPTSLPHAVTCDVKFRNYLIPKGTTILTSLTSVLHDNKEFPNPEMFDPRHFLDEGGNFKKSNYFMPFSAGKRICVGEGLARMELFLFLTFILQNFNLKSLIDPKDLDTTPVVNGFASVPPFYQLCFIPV
How it was run: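 Compounds were tested on CYP2C19 activity via proluciferin conversion to luciferin. The 37C, 1 h reaction followed NADPH addition; detection reagent stopped it.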

[12] = molecular target: Cytochrome P450 1A2 (Homo sapiens) (UniProt P05177); experiment: Cytochrome P450 Family 1 Subfamily A Member 2 (CYP1A2) small molecule antagonists: luciferase reporter qHTS assay (AID 1671199); further: nearly all actives have a fitted effect of over 50% in size; further: potency means the concentration at half of the fitted maximal effect; on activity change, negative = inhibition: series mostly up to about 120 µM
Cytochrome P450 1A2 (Homo sapiens), sequence (P05177 whole entry, looked up): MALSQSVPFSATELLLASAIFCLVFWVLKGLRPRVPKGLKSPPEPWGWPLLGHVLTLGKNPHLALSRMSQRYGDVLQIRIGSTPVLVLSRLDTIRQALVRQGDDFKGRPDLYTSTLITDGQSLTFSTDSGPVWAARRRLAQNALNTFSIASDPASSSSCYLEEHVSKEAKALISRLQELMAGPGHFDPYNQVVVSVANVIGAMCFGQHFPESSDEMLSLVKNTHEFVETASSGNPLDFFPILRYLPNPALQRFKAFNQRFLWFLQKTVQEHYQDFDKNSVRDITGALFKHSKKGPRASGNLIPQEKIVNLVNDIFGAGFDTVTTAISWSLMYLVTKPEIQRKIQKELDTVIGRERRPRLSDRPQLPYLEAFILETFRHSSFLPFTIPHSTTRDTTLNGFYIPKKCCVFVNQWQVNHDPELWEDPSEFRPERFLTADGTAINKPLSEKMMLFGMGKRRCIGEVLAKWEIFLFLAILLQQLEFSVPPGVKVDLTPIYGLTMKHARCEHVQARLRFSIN
How it was run: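 Luminescence readout (relative luminescence units) after luciferin detection reagent, 20 min RT. Preceded by 1 h room-temperature CYP1A2 reaction with NADPH regeneration solution following 10 min compound preincubation with enzyme and proluciferin substrate. Furafylline positive control.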

[13] = molecular target: Nuclear receptor subfamily 1 group I member 2 (Rattus norvegicus) (UniProt Q9R1A7); experiment: Rat pregnane X receptor (rPXR) activation by small molecules, qHTS assay (AID 1346983); conditions: rPXR luciferase reporter cells, One-Glo luminescence, 24 h; max activation: hits give high values; further: nearly all actives have a fitted effect of over 20% in size
Nuclear receptor subfamily 1 group I member 2 (Rattus norvegicus), sequence (Q9R1A7 whole entry, looked up): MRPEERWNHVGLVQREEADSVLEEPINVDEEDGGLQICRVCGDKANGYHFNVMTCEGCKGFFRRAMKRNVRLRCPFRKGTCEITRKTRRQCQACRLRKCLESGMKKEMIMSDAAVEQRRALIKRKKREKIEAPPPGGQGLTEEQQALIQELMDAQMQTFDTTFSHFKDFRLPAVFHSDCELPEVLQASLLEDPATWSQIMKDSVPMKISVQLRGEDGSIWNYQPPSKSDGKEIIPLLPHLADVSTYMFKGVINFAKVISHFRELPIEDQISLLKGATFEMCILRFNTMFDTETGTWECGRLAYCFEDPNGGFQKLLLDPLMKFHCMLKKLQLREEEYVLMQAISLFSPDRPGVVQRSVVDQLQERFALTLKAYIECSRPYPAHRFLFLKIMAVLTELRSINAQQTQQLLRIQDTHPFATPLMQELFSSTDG
How it was run: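 Cell-based rPXR activation assay: rPXR cells, 2,000 per well, rested 5hr at 37 C, then exposed to compounds in DMSO for 24 hr at 37 C. Luciferase activity read by One-Glo luminescence after 30 min at room temperature.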

[14] = molecular target: Nuclear receptor subfamily 1 group I member 2 (Homo sapiens) (UniProt O75469); experiment: Human pregnane X receptor (PXR) activation by small molecules, qHTS assay (AID 1346985); further: nearly all actives have a fitted effect of over 40% in size
How it was run: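 DPX-2 cells (HepG2 co-transfected with a PXR response element and a CYP3A4-promoter luciferase construct) were seeded at 2,000 per well, rested 5 hr at 37C, then exposed to DMSO-dissolved compounds for 24 hr. Activation was read as luciferase luminescence.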

[15] = molecular target: Nuclear receptor subfamily 1 group I member 2 (Homo sapiens) (UniProt O75469); experiment: CYP3A4 induction through human pregnane X receptor (PXR) by small molecules, qHTS assay (AID 1346984); further: nearly all actives have a fitted effect of over 40% in size
How it was run: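 HepG2-derived DPX-2 line carrying PXR plus a CYP3A4-promoter luciferase reporter; cells plated 5 hr, compound-exposed 24 hr at 37C. CYP3A4 activity probed with 3uM (final) Luciferin-IPA for 3hr, then luciferase read after One-Glo.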
On the % scale 0 is the no-effect control and ±100 the full control effect.

CC(C)(O)c1ccc(CNC(=O)c2cccnc2Oc2ccc(F)cc2)cc1
active: Potency [6] 54.5 µM | Potency [8] 22.4 µM | Potency [10] 31.7 µM
inactive: Potency [1] | Potency [2] | Potency [3] | Potency [4] | Potency [5] | Potency [7] | Potency [9]

CC/C=C\CCOC(=O)CC
inactive: Potency [1] | Potency [2] | Potency [3] | Potency [4] | Potency [5] | Potency [6] | Potency [11] | Potency [8] | Potency [12] | Potency [9] | Potency [10]

O=C(O)c1ccc(-n2nc(-c3ccccc3O)nc2-c2ccccc2O)cc1
inactive: Potency [1] | Potency [2] | Potency [4] | Potency [5] | Potency [6] | Potency [7] | Potency [11] | Potency [12] | Potency [9] | Potency [10]
active: Potency [3] 18.8 µM

ClCCOCCOCCCl
inactive: Potency [1] | Potency [2] | Potency [3] | Potency [4] | Potency [5] | Potency [6] | Potency [7] | Potency [11] | Potency [8] | Potency [9] | Potency [10]

O=[N+]([O-])c1ccc(NCCO)c(OCCO)c1
inactive: Potency [2] | Potency [4] | Potency [6] | Potency [7] | Potency [11] | Potency [8] | Potency [9] | Potency [10]
active: Potency [1] 48.6 µM | Potency [3] 48.6 µM | Potency [5] 27.3 µM

CCCCCCCCO[C@@H]1O[C@H](CO)[C@@H](O)[C@H](O)[C@H]1O
inactive: Potency [1] | Potency [2] | Potency [3] | Potency [4] | Potency [5] | Potency [6] | Potency [7] | Potency [11] | Potency [8] | Potency [9] | Potency [10]

CCC(Cl)CCC(Cl)C(Cl)CC(Cl)C(Cl)C(Cl)CCl (configuration not stated)
inactive: Potency [1] | Potency [2] | Potency [3] | Potency [4] | Potency [5] | Potency [6] | Potency [7] | Potency [11] | Potency [8] | Potency [12] | Potency [9] | Potency [10]

C#CCN(C)CCCOc1ccc(Cl)cc1Cl
inactive: Potency [1] | Potency [2] | Potency [3] | Potency [4] | Potency [5] | max activation [13] -1.33% | Potency [14]
active: Potency [6] 29.8 µM | Potency [7] 1.55 µM | Potency [11] 3.89 µM | Potency [8] 17.4 µM | Potency [12] 1.82 µM | Potency [9] 8.49 µM

CCOC(=O)C(O)c1ccccc1 (configuration not stated)
inactive: Potency [1] | Potency [2] | Potency [3] | Potency [4] | Potency [5] | Potency [6] | Potency [7] | Potency [11] | Potency [8] | Potency [9] | Potency [10]

O=[N+]([O-])c1ccc2[nH]ncc2c1
inactive: Potency [1] | Potency [2] | Potency [3] | Potency [4] | Potency [5] | Potency [6] | Potency [7] | Potency [8] | Potency [9] | Potency [10]
active: Potency [12] 31.7 µM

CCCCCCCC/C=C\CCCCCCCC(=O)OCC
inactive: Potency [1] | Potency [2] | Potency [3] | Potency [4] | Potency [5] | Potency [6] | Potency [7] | Potency [9]
active: Potency [8] 71 µM

CC(CSC(=O)c1ccccc1)C(=O)N1C[C@@H](Sc2ccccc2)C[C@H]1C(=O)O (some centres not stated)
inactive: activity change, negative = cytotoxicity [1] 14.3% [at 19 µM] | caspase activation [2] 0.287% [at 19 µM] | activity change, negative = cytotoxicity [3] -1.81% [at 19 µM] | caspase-3/7 activation [4] 0.0462% [at 19 µM] | activity change, negative = cytotoxicity [5] -2.03% [at 19 µM] | activation [6] 21.6% [at 19 µM] | max activation [13] -2.82% | Potency [15] | Potency [14] | activity change, negative = inhibition [7] 2.02% [at 23.6 µM] | Potency [11] | activity change, negative = inhibition [8] -9.74% [at 23.6 µM] | Potency [12] | activity change, negative = inhibition [9] 3.26% [at 15.8 µM] | activity change, negative = inhibition [10] 15.7% [at 23.6 µM]

CCO[Si](CCCCl)(OCC)OCC
inactive: Potency [1] | Potency [2] | Potency [3] | Potency [4] | Potency [5] | Potency [6] | Potency [12] | Potency [9]
active: Potency [7] 22.3 µM | Potency [11] 31.4 µM | Potency [8] 35.3 µM | Potency [10] 3.53 µM

O=S(c1cc(Cl)cc(Cl)c1O)c1cc(Cl)cc(Cl)c1O
active: Potency [8] 17.4 µM
inactive: Potency [1] | Potency [2] | Potency [3] | Potency [4] | Potency [5] | Potency [6] | max activation [13] -2.94% | Potency [15] | Potency [7] | Potency [9] | Potency [10]

C=C1[C@H]2CC[C@@H]3[C@H]2C(C)(C)CCC[C@]13C
inactive: Potency [1] | Potency [2] | Potency [3] | Potency [4] | Potency [5] | Potency [6] | Potency [7] | Potency [11] | Potency [8] | Potency [9] | Potency [10]

COCC(C)OC(C)=O (configuration not stated)
inactive: Potency [1] | Potency [2] | Potency [3] | Potency [4] | Potency [5] | Potency [6] | Potency [7] | Potency [11] | Potency [8] | Potency [9] | Potency [10]

COc1ccc(C(=O)N2CCN(CC(=O)N3CCOCC3)CC2)cc1
inactive: Potency [1] | Potency [2] | Potency [3] | Potency [4] | Potency [5] | Potency [6] | max activation [13] -1.44% | Potency [15] | Potency [14] | Potency [7] | Potency [11] | Potency [8] | Potency [9] | Potency [10]

CCCCOC(=O)CCCCCCCC(=O)OCCCC
active: Potency [11] 35.6 µM | Potency [8] 44.8 µM
inactive: Potency [1] | Potency [2] | Potency [3] | Potency [4] | Potency [5] | Potency [6] | Potency [7] | Potency [9] | Potency [10]
